The full list was thinned out, with hits kept by preference.
Cycloheximide cs – Cycloheximide Counterscreen for Small Molecule Inhibitors of Shiga Toxin; 300,000 tested, 12% active; cell reporter, cycloheximide protein synthesis inhibition counterscreen; max response, %; in the data active = max response mostly above about 13%, no sharp cut-off; inactive = mostly below about 14%; note: read at 38.3 µM for the half of the compounds with a filed dose; 0% is about no effect
Tb PYK inh – qHTS of Trypanosoma Brucei Inhibitors; pyruvate kinase (Trypanosoma brucei), Q57TT1; TbPYK enzyme, Kinase-Glo Plus ATP luminescence, 45 min; Potency, µM (top dose mostly 76.8 µM), for inactives: top-dose activity, negative = inhibition, usual class: inhibitors; 410,000 tested, 0.12% active; AID 624173, 2012; note: potency is the fitted concentration of half-maximal effect; % is set by controls: 0 for no effect and ±100 for the full control effect; nearly all actives have a fitted effect of over 50% in size
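T. brucei PYK with substrate was exposed to pin-transferred compounds across a concentration series, then started with 130 uM ADP (final). After 45 min at room temperature, Kinase-Glo Plus luminescence was read, normalized and curve-fitted.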
Giardia FBPA inh – qHTS Assay for Inhibitors of Fructose-1,6-bisphosphate Aldolase from Giardia Lamblia; 290,000 tested, 0.71% active; A8B2U2; AID 2451, 2010; purified Giardia FBPA; Potency, µM (titrated, usually from 59.6 µM), for the others: top-dose activity, negative = inhibition, hits mostly inhibitors; note: potency is the fitted concentration of half-maximal effect; % is set by controls: 0 for no effect and ±100 for the full control effect; nearly all actives have a fitted effect of over 55% in size
Target sequence (A8B2U2 whole entry, looked up): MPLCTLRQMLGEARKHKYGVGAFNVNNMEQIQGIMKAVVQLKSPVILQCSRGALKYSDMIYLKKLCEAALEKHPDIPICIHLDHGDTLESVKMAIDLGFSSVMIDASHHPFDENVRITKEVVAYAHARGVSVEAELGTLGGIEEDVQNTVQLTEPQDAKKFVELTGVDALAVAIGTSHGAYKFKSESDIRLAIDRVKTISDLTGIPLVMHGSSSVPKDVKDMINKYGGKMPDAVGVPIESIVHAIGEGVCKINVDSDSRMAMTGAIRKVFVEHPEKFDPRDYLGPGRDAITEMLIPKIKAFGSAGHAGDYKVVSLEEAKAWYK
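Giardia FBPA (40 nM reagent) was preincubated 10 min at RT with compound (up to 57.5 uM final), then substrate plus GAPDH/TPI/NAD/arsenate coupling system with diaphorase/resazurin was added; resorufin fluorescence (525/598 nm) was read after 20 min.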
LmPK inh – qHTS Assay for Inhibitors of Leishmania Mexicana Pyruvate Kinase (LmPK) | Q27686 | purified LmPK, Kinase-Glo ATP luminescence, 1 h | Potency, µM (series often up to 57.5 µM), without a hit: top-dose activity change, negative = inhibition, usual class: inhibitors | 290,000 tested, 0.37% active; note: potency is the fitted concentration of half-maximal effect; % is set by controls: 0 for no effect and ±100 for the full control effect
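qHTS format; LmPK 0.1 nM; substrates PEP 0.5 mM and ADP 0.1 mM. One-hour room-temperature incubation, then coupled luciferase luminescence; 0.5 nM enzyme wells mark activation.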
RE007 growth inh – qHTS Assay for Inhibitors of the HIV-1 protein Vpr; S. pombe RE007 Vpr strain, BacTiter-Glo ATP luminescence, 24 h; Potency, µM (doses to about 92.2 µM), for the others: at the top dose activity change, negative = less growth, hits mostly inhibitors; 360,000 tested, 0.21% active; active = well fitted falling curve with a large enough effect; note: potency is the fitted concentration of half-maximal effect; % is set by controls: 0 for no effect and ±100 for the full control effect; nearly all actives have a fitted effect of over 50% in size
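Fission yeast strain RE007, carrying one chromosomally integrated HIV-1 vpr copy, was seeded at OD 0.01 in PMG+AL medium with 23 nL pinned compound. After 24 h at 30 °C and 99% humidity, viability was read by BacTiter-Glo luminescence.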
Shiga toxin inh – A qHTS for Small Molecule Inhibitors of Shiga Toxin; 290,000 tested, 9.2% active; inhibition, % at 38.7 µM; AID 2315, 2010; Vero cells, Shiga toxin protein synthesis inhibition reporter; in the data active = inhibition mostly above about 28%, no sharp cut-off; inactive = mostly below about 43%; note: 0% is about no effect
Active calls of the source: *; [ ] = remark or other dose. Unless noted, calls come from the whole dose curve; as a rule, active = well fitted curve in the direction sought with a large enough effect; inconclusive = small, poorly fitted or top-dose-only effect, or another doubt; inactive = no such curve, though single readings can be large; an effect the other way counts as inactive or inconclusive.

Screening O=C(CCSc1ccccc1)Nc1ncccn1 returned Cycloheximide cs 30*, Tb PYK inh -2%, Giardia FBPA inh -1%, LmPK inh -1%, RE007 growth inh 5% and Shiga toxin inh 5.
For CCN1C(=O)c2ccccc2C1Nc1cccc(OCCN2CCCCC2)c1 (configuration not stated) the results were Tb PYK inh 0%.
Screening CC(=O)N(c1ccccc1)C1CC(C)N(C(=O)c2ccccc2)c2ccccc21 (configuration not stated) returned Cycloheximide cs 4, Tb PYK inh -14%, Giardia FBPA inh -1%, LmPK inh 1% and RE007 growth inh -11%.
For Cc1cc(C(=O)N2CCC2(C)C(=O)O)c(C)o1 (configuration not stated) the results were Tb PYK inh 4% and RE007 growth inh -10%[18.4 µM].
For COc1ccc(NC(=O)CC2CCCCC2)cc1OC the results were Cycloheximide cs 27*, Tb PYK inh -3%, Giardia FBPA inh -13%, LmPK inh -1%, RE007 growth inh -7% and Shiga toxin inh 36.
For COc1ccc(/C=N/c2oc(-c3ccccc3)cc2C#N)cc1OC the results were Cycloheximide cs 23*, Tb PYK inh -14%, Giardia FBPA inh inconclusive, LmPK inh -2%, RE007 growth inh -26% and Shiga toxin inh 62*.
For Brc1cc2[nH]cnc2c2ccccc12 the results were Cycloheximide cs 5, Tb PYK inh -10%, Giardia FBPA inh 18µM*, LmPK inh 0%, RE007 growth inh -20% and Shiga toxin inh -10.
`Cc1ccc(S(=O)(=O)N2CCOCC2)cc1C(=O)Nc1ccccc1N1CCOCC1` gave Tb PYK inh -8% and RE007 growth inh 7%.
`O=C(COC(=O)c1ccccc1Br)NCCC1=CCCCC1` gave Cycloheximide cs 29*, Tb PYK inh 1%, Giardia FBPA inh 5%, LmPK inh 6%, RE007 growth inh 16% and Shiga toxin inh 75*.
`Cc1cccc2c1-c1sc(C(=O)N3CCCCC3)cc1CO2` gave Cycloheximide cs 30*, Tb PYK inh -2%, Giardia FBPA inh 0%, LmPK inh 3%, RE007 growth inh -11% and Shiga toxin inh 41*.
For OC(c1cccc(Cl)c1)c1ncc(-c2cccc(C(F)(F)F)c2)[nH]1 (configuration not stated) the results were Tb PYK inh -3% and RE007 growth inh -17%.
`CCCSCCCNC(=O)C1CCN(c2nc3ccccc3nc2C(F)(F)F)CC1` gave Tb PYK inh -3%.
`O=C(Nc1ccc(Cc2ccncc2)cc1)c1ccc(Cl)c([N+](=O)[O-])c1` gave Cycloheximide cs 8.6*, Tb PYK inh -1%, Giardia FBPA inh inconclusive, LmPK inh 1%, RE007 growth inh -3% and Shiga toxin inh -2.
`OC[C@@H]1CN(Cc2ccc(-c3ccccc3)cc2)C[C@H](n2cnc3c(NCc4ccncc4)ncnc32)O1` gave Tb PYK inh 0% and RE007 growth inh -11%.
Screening Cc1ccc(-c2nnc(-c3ccc4ccccc4c3)o2)cc1 returned Tb PYK inh 1% and RE007 growth inh 10%.
`O=C(NCC1OCCc2ccccc21)c1ccc(NC(=O)c2ccc(Cl)cc2)cc1` (configuration not stated) gave Cycloheximide cs -3, Tb PYK inh -4%, Giardia FBPA inh 5%, LmPK inh 2%, RE007 growth inh -5% and Shiga toxin inh 12.
Cc1cccc(C)c1NC(=O)Cn1nc(C)c2sc3ccccc3c2c1=O was read as Tb PYK inh 4%.
Screening COc1ccccc1NC(=O)CCn1c(=S)oc2ccccc21 returned Cycloheximide cs -2, Tb PYK inh 2%, Giardia FBPA inh 7%, LmPK inh -2%, RE007 growth inh 2% and Shiga toxin inh 9.

Compound activity deposited in PubChem BioAssay by National Center for Advancing Translational Sciences (NCATS).
